The record followed here is PubChem BioAssay AID743315 (Broad Institute, 2014).

Results with a measured potency or affinity are listed apart. Activity calls are given as the source filed them.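 Rule for the calls: active = cell killing, with a fitted active concentration at or below twice the top valid dose tested; inconclusive = flat curve with moderate cell loss, or an unreliable fit; inactive = effect in the rising direction, plus the rest.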

The test is described as follows: loss of HEK293T viability via ATP – cell-based, plate reader, dry powder, set 10, cytotoxicity control, dose response (AID 743315). The note with it: CellTiter-Glo ATP luminescence, 72 h; series mostly up to 26 µM.
Take `COCc1nc2ccccc2n1CCOc1ccc(C(C)(C)C)cc1`: the call was inactive.
Consider `Cc1ccc(C(C)C)c(OCCn2c(CO)nc3ccccc32)c1`, for which the call was inactive.
Next, `Cc1cccc(OCCn2c(=S)[nH]c3cc(F)ccc32)c1`: “inactive”.
Under `Cc1ccc(C(C)C)c(OCCn2c(=S)[nH]c3c(Cl)cccc32)c1` stands “inactive”; under `c1ccc(OCCn2cnc3ccccc32)cc1`, “inactive”; under `S=c1[nH]c2ccccc2n1CCOc1ccccc1Cl`, “inactive”.
Under `Cc1ccc(C(C)C)c(OCCn2c(=S)[nH]c3cc(F)ccc32)c1` stands “inactive”; under `Cc1ccc(OCCn2c(=S)[nH]c3ccccc32)c(C(C)C)c1`, “inactive”; under `S=c1[nH]c2cccc(Cl)c2n1CCOc1ccccc1`, “inactive”.
For `O=c1[nH]c2ccccc2n1CCOc1ccccc1`, the result was inactive.
Under `Cc1ccc(OCCn2c(=S)[nH]c3ccccc32)cc1` stands “inactive”; under `Cc1ccc(C(C)C)c(OCCn2c(=S)[nH]c3ccc(Cl)cc32)c1`, “inactive”.
Regarding `Cc1ccc(OCCn2cnc3ccccc32)cc1`, the compound was called inactive.
Under `CCOc1ccc(OCCn2c(=S)[nH]c3ccccc32)cc1` stands “inactive”; under `Cc1ccc(C(C)C)c(OCCn2c(=S)[nH]c3cccc(F)c32)c1`, “inactive”; under `COc1ccccc1OCCn1c(=S)[nH]c2ccccc21`, “inactive”.
For `Cc1cccc(OCCn2c(=S)[nH]c3ccccc32)c1C`, the compound was called inactive.
Under `Cc1ccc(C)c(OCCn2c(=S)[nH]c3ccccc32)c1` stands “inactive”; under `S=c1[nH]c2ccccc2n1CCOc1ccccc1`, “inactive”.
Under `Fc1cccc(OCCn2c(=S)[nH]c3ccccc32)c1` stands “inactive”; under `Cc1cccc(OCCn2c(=S)[nH]c3c(F)cccc32)c1`, “inactive”; under `Fc1ccccc1OCCn1c(=S)[nH]c2ccccc21`, “inactive”.
Next, `Fc1ccc(OCCn2c(=S)[nH]c3ccccc32)cc1`: “inactive”; `Cc1ccc(C(C)C)c(OCCn2c(=S)[nH]c3cccc(C)c32)c1`: “inactive”.
